Screening results: PubChem BioAssay, The Scripps Research Institute Molecular Screening Center
The list is not random: actives were taken first. Their share in the collection is about 3.5%.
GPR151 activ: activators of human GPR151; Q8TDV0; PathHunter beta-arrestin GPR151 cells, luminescence; activation, % at 11.2 µM; actives 1% (n = 650,000); AID 1508602; in the data active = activation above about 4.9%;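 also: 0% = median of compound wells and 100% = cells with positive control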
Target sequence (Q8TDV0 whole entry, looked up): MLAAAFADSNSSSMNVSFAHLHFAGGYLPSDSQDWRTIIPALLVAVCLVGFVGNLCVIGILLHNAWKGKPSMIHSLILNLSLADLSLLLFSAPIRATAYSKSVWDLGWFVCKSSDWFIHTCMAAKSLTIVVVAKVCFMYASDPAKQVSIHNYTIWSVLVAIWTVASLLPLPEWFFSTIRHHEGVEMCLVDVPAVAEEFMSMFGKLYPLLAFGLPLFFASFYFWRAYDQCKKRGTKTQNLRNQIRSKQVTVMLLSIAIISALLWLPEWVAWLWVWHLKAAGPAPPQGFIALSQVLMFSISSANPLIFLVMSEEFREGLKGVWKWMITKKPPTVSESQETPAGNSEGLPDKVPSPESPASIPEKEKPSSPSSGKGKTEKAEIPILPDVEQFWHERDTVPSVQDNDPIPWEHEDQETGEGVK
FBW7 activator: activators of human E3 ligase FBW7; Q969H0; normalized activity (activation), % at 26.1 µM; actives 0.13% (n = 650,000); AlphaScreen FBW7–phospho-cyclin E peptide binding, activator screen; AID 1259310; in the data active = normalized activity above about 1.9%;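 also: purified mutant Fbw7 with reduced substrate affinity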
MITF primary: human MITF inhibition, primary screen; AID 1259374; AlphaScreen MITF homodimerization, bead proximity signal; actives 0.91% (n = 650,000); O75030; inhibition, % at 2.6 µM; in the data active = inhibition above about 50%;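 also: 0% = vehicle wells with protein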
TEAD-YAP block: TEAD-YAP interaction inhibition; HEK-TIYL cells, TEAD-Gal4/YAP UAS-luciferase luminescence; inhibition, % at 9.12 µM; actives 1.4% (n = 640,000); AID 1259422; in the data active = inhibition above about 32%;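 also: 0% = median of test compound wells and 100% = reference inhibitor wells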
GPR151 conf act: human GPR151 activation, confirmation screen | activation, % at 11.2 µM | shares compounds with GPR151 activ | GPR151 PathHunter beta-arrestin cells, luminescence, 90 min; % of EA-reagent control over plate median | 6,700 tested, under 10 active;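 active = mean percent activation across replicates above the confirmation screen cutoff of 4.91%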
GPR119 counter: counter-screen for GPR151 activators: effect on human GPR119 | activation, % at 11.2 µM | shares compounds with GPR151 activ | actives 0.3% (n = 6,700) | AID 1508611 | GPR119 PathHunter beta-arrestin cells, luminescence, 90 min; 0 = compound-well median, 100 = enzyme-acceptor control;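 active = mean percent activation in the counterscreen above 29.09%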;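 also: counterscreen on off-target GPR119 to flag nonselective hits from the GPR151 activator screen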
Numbers without * were called inactive; nt = no result shown; ! = repeats disagree.

SMILES	GPR151 activ	FBW7 activator	MITF primary	TEAD-YAP block	GPR151 conf act	GPR119 counter
O=C(CN1C(=O)c2ccccc2S1(=O)=O)Nc1ncc(C(F)(F)F)cc1Cl	1.5	-0.1	-1.3	22.1	nt	nt
CC(C)n1c(C(F)(F)F)nc2ccccc21	5.2*	0.1	9.7	5.7	2.2	8.7
O=C(Nc1ccc2ncsc2c1)c1ccc(F)cc1	-4.6	0.5	22.3	-36.7	nt	nt
COc1cc(NC(=O)c2cccc(-n3cc(NC(=S)Nc4ccccc4Cl)cn3)c2)cc(OC)c1OC	1.4	0.5	-6.8	20.9	nt	nt
O=c1cc(CO)oc(C(Nc2cccc(F)c2)c2ccccn2)c1O (configuration not stated)	3.5	-0.2	12.2	4.1	nt	nt
CCCNC(=O)c1ccc2nc(-c3ccc(OC)cc3)sc2c1	11.4*	0.1	5.2	-18.6	-0.8	-4.9
Cn1nnnc1Sc1ccc(C(N)=O)cc1[N+](=O)[O-]	1.6	-0.1	5.4	-4.3	nt	nt
COc1ccc(CC(=O)Nc2ccc(-c3nnc(-c4ccccc4)o3)cc2)cc1OC	-0.7	0.2	21.7	-16.0	nt	nt
C=C1CC[C@H](O)C/C1=C/C=C1\CCCC2(C)C1CCC2C(C)CCCC(C)C (some centres not stated)	1.4	0.0	11.4	-5.0	nt	nt
N#CC1=C(N)OC(c2ccccc2)=C(n2cnc([N+](=O)[O-])c2)C1c1cccnc1 (configuration not stated)	8.2*	0.1	-5.0	1.5	-0.9	-3.8
Cc1cccc(NC(=O)C(c2ccc(Cl)cc2Cl)N2CCC2=O)c1 (configuration not stated)	7.8*	0.2	-4.2	8.7	0.8	0.5
NC(=O)c1ccc(NC(=O)COC(=O)c2cc3c(s2)CCC3)cc1	-0.6	-0.2	49.0	1.0	nt	nt
Cc1c(NC(=O)c2cc(-c3ccc(Cl)c(Cl)c3)on2)c(=O)n(-c2ccccc2)n1C	8.5*	0.0	-9.7	0.8	-0.4	2.3
CC1=C(C(=O)OCC2CCCO2)C(c2cccc([N+](=O)[O-])c2)C2=C(CCCC2=O)N1 (configuration not stated)	6.1*	-0.2	3.9	8.5	0.0	8.4
Cc1cc2nc(-c3cc(NC(=O)c4cccnc4)ccc3Cl)oc2cc1C	5.3*	-0.2	-3.3	-9.4	0.1	13.2
O=C1CC(N2CCN(c3ccc(Cl)cc3)CC2)C(=O)N1c1ccccc1F (configuration not stated)	-0.5	0.1	2.2	7.8	nt	nt
COC(=O)C1CCN(c2ccc([N+](=O)[O-])cc2[N+](=O)[O-])CC1	1.8	0.7	12.4	-3.0	nt	nt
CN(C)C(CNC(=O)Nc1ccccc1)c1cccn1C (configuration not stated)	2.6	-0.3	-9.6	-1.1	nt	nt
Cn1nccc1Nc1nccc(Nc2ccccc2)n1	7.5*	0.0	-4.6	-4.8	0.8	5.2
Cc1c(C(=O)NCC2CCCO2)oc2ccc3c(c12)C=CC(C)(C)O3 (configuration not stated)	10.1*	0.1	10.8	-72.9	-0.8	-1.8
CC(C)CCN1CCNC(=O)C1CC(=O)NCc1ccccc1C(F)(F)F (configuration not stated)	-1.5	-0.1	-4.3	-3.5	nt	nt
O=C(c1cccc([N+](=O)[O-])c1)N1CCCc2ccccc21	5.0*	-0.1	-1.2	-4.2	0.8	-0.6
COCCn1c(=O)n(CC(=O)NCc2ccccc2)c2cccnc21	1.2	0.0	-1.7	0.2	nt	nt
C=CCN1C(=O)C(CC(=O)Nc2cccc(C(C)=O)c2)SC1=Nc1ccc(OC)cc1 (configuration not stated)	5.7*	-0.1	-3.6	4.6	0.2	0.0
COc1cc(Br)c(Nc2nc(-c3c(C)nc4sccn34)cs2)c(Br)c1	-0.5	0.0	-14.7	7.6	nt	nt
SMILES	GPR151 activ	FBW7 activator	MITF primary	TEAD-YAP block	GPR151 conf act	GPR119 counter
O=C(Nc1nn[nH]n1)c1cc(-c2cccc(Br)c2)nc2ccccc12	0.3	-0.2	3.6	-2.5	nt	nt
CCOc1ccc(-n2cc(-c3ccccc3)c3c(SCC(=O)c4ccccc4)ncnc32)cc1	3.3	0.0	-9.4	-6.2	nt	nt
COc1ccc(S(=O)(=O)Nc2cccc(N(C)S(C)(=O)=O)c2)cc1OC	7.8*	0.0	-2.7	0.9	0.0	0.9
COc1cc2c(cc1NC(=O)C/C(C)=N/NC=O)oc1ccccc12	12.5*	0.1	14.9	-6.4	0.3	0.2
CCOc1ccc(NS(=O)(=O)c2cc([N+](=O)[O-])ccc2C)cc1	-0.2	0.0	6.6	0.3	nt	nt
COc1ccc(/C=C/C(=O)Nc2nc3c(s2)C(=O)CC(C)(C)C3)cc1	5.4*	0.0	5.6	-0.1	0.1	1.3
O=C(C1CCC1)N1CCc2cc(S(=O)(=O)N3CCCc4ccccc43)ccc21	6.5*	0.1	0.7	-11.5	1.2	0.4
CC1(CC(=O)N=Nc2c(O)[nH]c3ccc(Br)cc23)OCCO1	-0.9	0.2	-5.5	12.0	nt	nt
COCc1cc(C)nc(SCC(=O)Oc2ccccc2)c1C#N	-1.4	0.2	-9.1	0.8	nt	nt
COc1ccc(C(=O)N/N=C(\C)c2ccc(OC)c(Br)c2)cc1	6.3*	0.0	1.2	-22.4	-0.6	0.5
CC(C)N(C(=O)c1ccc([N+](=O)[O-])cc1)C(C)C	1.2	0.1	-0.9	3.2	nt	nt
[O-][n+]1ccccc1SSc1cccc[n+]1[O-]	6.9*	0.3	0.7	96.2*	-1.3	-13.8
Cc1cccc(-n2nnnc2SCC(=O)NN2C(=O)NC(C)(c3ccccc3)C2=O)c1 (configuration not stated)	6.9*	-0.1	-8.4	8.1	1.0	12.1
Cc1oc(-c2ccc(Cl)cc2)nc1CS(=O)CC(=O)NC(C)c1ccccc1 (configuration not stated)	-1.2	1.2	15.1	-7.4	nt	nt
COc1ccc(NC(=O)COc2ccc(/C=N/n3c(C)nnc3C)cc2OC)cc1	0.9	0.1	9.0	-4.9	nt	nt
CC(=O)C1=C(c2ccccc2)N(C(C)=O)n2cnnc2S1	1.1	0.0	-5.3	15.6	nt	nt
COCCN1C(=O)c2ccccc2C(C(=O)Nc2cccc(Cl)c2)C1c1ccc(F)cc1 (configuration not stated)	-1.5	0.6	0.2	-4.5	nt	nt
O=C(CC1(O)C(=O)N(Cc2ccccc2)c2ccccc21)c1ccccc1 (configuration not stated)	-1.0	0.0	5.5	0.9	nt	nt
COc1ccc(S(=O)(=O)Nc2cccnc2)cc1I	5.1*	0.1	-5.4	-3.9	0.4	-1.4
COc1cccc2cc(C(=O)OCc3csc(-c4ccccc4)n3)c(=O)oc12	-0.6	-0.1	6.0	-5.2	nt	nt
Cc1ccccc1C(=O)Nc1ccccc1NC(=O)Nc1cccs1	12.0*	-0.3	9.5	-12.8	-0.2	3.6
CC1=C(C(=O)Nc2ccccc2C)C(c2ccccc2)C(C#N)=C(SCC(=O)Nc2cc(C)ccc2C)N1 (configuration not stated)	12.0*	-0.1	6.3	9.3	-1.0	-7.1
Cc1nnc(SCC(=O)N2CCc3ccccc3C2)[nH]c1=O	10.4*	-0.1	-13.8	-10.0	-0.1	7.6
